In PubChem BioAssay (Tox21):
Inconclusive results are not listed. The source made the active and inactive calls. Unless noted, calls come from the whole dose curve; as a rule, active = well fitted curve in the direction sought with a large enough effect in the repeat runs; inconclusive = weak or mixed curves; inactive = no such curve, though single readings can be large; an effect the other way counts as inactive or inconclusive.

What was measured:
[1] = qHTS assay for small molecule agonists of the p53 signaling pathway (AID 651631; calls by dose curve; note: nearly all actives have a fitted effect of over 15% in size)
Method in brief: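 HCT-116 p53RE-bla reporter line, 16 h compound treatment at 37 °C, then fluorescence after 2 h with B/G FRET substrate.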

[2] = qHTS assay for small molecules that induce genotoxicity in human embryonic kidney cells expressing luciferase-tagged ATAD5 (AID 651632); note: nearly all actives have a fitted effect of over 15% in size
Method in brief: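 Test compounds were delivered by pin tool onto HEK293T reporter cells (2,000/well) expressing ATAD5 fused to luciferase. After 16 hr at 37C, 5% CO2, Amplite was added for 30 min at room temperature and luminescence was measured.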

[3] = qHTS assay for small molecule agonists of the p53 signaling pathway - cell viability (AID 651633; calls by dose curve;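 note: p53RE-bla HCT reporter cells with a stable beta-lactamase p53 reporter; series mostly up to about 83 µM; nearly all actives have a fitted effect of over 30% in size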)
Method in brief: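 p53RE-bla cells, seeded at 4,000 per well and rested 5 h at 37 C/5% CO2, received compounds in DMSO for 16 h at 37 C. CellTiter-Glo was then added, and luminescence was read after 30 min at room temperature to gauge cytotoxicity.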

[4] = qHTS assay for small molecules that induce genotoxicity in human embryonic kidney cells expressing luciferase-tagged ATAD5 - cell viability (AID 651634; calls by dose curve; note: nearly all actives have a fitted effect of over 25% in size)
Method in brief: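 Quantitative high-throughput format. HEK293T cells expressing ATAD5 fused to luciferase were plated at 2,000 cells/well and treated 15.5 hr with compound versus DMSO. Viability was determined by fluorescent live-cell protease substrate, 30 min at 37C.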

[5] = qHTS assay for small molecule disruptors of the mitochondrial membrane potential - cell viability (AID 720634; calls by dose curve;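 note: human HepG2 liver cancer cells; series mostly up to about 83 µM; nearly all actives have a fitted effect of over 20% in size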)
Method in brief: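 Same-well counter-screen: following the MMP dye addition, CellTiter-Glo was added to 1 hr compound-treated HepG2 cells and luminescence read after 30 min at room temperature.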

[6] = qHTS assay for small molecule disruptors of the mitochondrial membrane potential (AID 720635)
Method in brief: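 HepG2 cells (2,000/well) attached overnight at 37C, then took compound for 1 hr at 37C, 5% CO2. Mito-MPS dye was added for 30 min; fluorescence was read at 490/535 nm (monomers) and 540/590 nm (aggregates).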

[7] = qHTS assay to test for compound auto fluorescence at 590 nm (red) in HepG2 cells (AID 720674)
Method in brief: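 Rose Bengal sodium served as the red fluorophore standard. HepG2 monolayers (overnight attachment, MEM with 10% FBS) were exposed to test compounds for 1 hr at 37 C and read at Ex 540/Em 590 nm.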

[8] = qHTS assay to test for compound auto fluorescence at 535 nm (green) in HepG2 cells (AID 720675)
[9] = qHTS assay to test for compound auto fluorescence at 460 nm (blue) in HEK293 cells (AID 720678)
Method in brief: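 Cells were seeded and left to adhere for 4-5 hr at 37C. Compounds were then pin-transferred. After an overnight incubation at 37C under 5% CO2, intrinsic fluorescence at 405/460 nm was measured and referenced to triamterene.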

[10] = qHTS assay to test for compound auto fluorescence at 590 nm (red) in HEK293 cells (AID 720679)
Method in brief: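 Each well held 2,000 HEK293 cells in medium containing 10% dialyzed FBS. Following 4-5 hr attachment at 37C, 23 nL test compound or DMSO was added; plates sat overnight, and red fluorescence (540/590nm) was recorded.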

Measured: Potency

C=C(C)C(=O)OCC(C)C
inactive: all assays above

CCO[Si](CCCN)(OCC)OCC
inactive: all assays above

CCNC(=S)NCC
inactive: all assays above

CNC(=O)Oc1ccc2c(c1)[C@]1(C)CCN(C)[C@@H]1N2C
not listed: [6]
inactive: all other assays above

CCOC(=O)n1ccn(C)c1=S
inactive: all assays above

CC(CCO)CC(C)(C)C (stereo not given)
inactive: all assays above

COc1ccc(OC)cc1
inactive: all assays above

CC(C)CC(=O)CC(C)CC(C)C (stereo not given)
inactive: all assays above

CCCOC(=O)c1ccccc1
inactive: all assays above

Cc1ccc([N+](=O)[O-])cc1S(=O)(=O)O
inactive: all assays above

CC(C)OC(=O)COc1ccc(Cl)cc1Cl
inactive: all assays above

NCCN1CCNCC1
inactive: all assays above

CC(C)=CCl
not listed: [6]
inactive: all other assays above

COc1ccccc1OCC(O)CO (stereo not given)
not listed: [5]
inactive: all other assays above

COCCCN
not listed: [5]
inactive: all other assays above

CCOCCOCCOCCO
not listed: [5]
inactive: all other assays above

COCCOC(=O)c1ccccc1C(=O)OCCOC
not listed: [5]
inactive: all other assays above

CSc1ccc(Cl)cc1
not listed: [5]
inactive: all other assays above

CN(C)CCOC(=O)COc1ccc(Cl)cc1
not listed: [6]
inactive: all other assays above

CCCCCCCCCCN
not listed: [5]
inactive: all other assays above

Brc1ccc(Br)c(Br)c1
not listed: [6]
inactive: all other assays above

CCOCC(=O)O
not listed: [5]
inactive: all other assays above

O=C(O)CCCCCCCCC(=O)O
not listed: [5]
inactive: all other assays above

CN/C(=C\[N+](=O)[O-])NCCSCc1csc(CN(C)C)n1
not listed: [5]
inactive: all other assays above

COc1cc(OC)c(C(=O)CCCN2CCCC2)c(OC)c1
not listed: [6]
inactive: all other assays above

C=CCCCCCCCCC(=O)O
not listed: [6]
inactive: all other assays above
